Potency data for eleven compounds are collected here from PubChem BioAssay AID2061321 (National Center for Advancing Translational Sciences (NCATS), 2025).

Results filed as inconclusive are left out. The source made the active and inactive calls. Calls come from the whole dose curve; as a rule, active = well fitted inhibition curve with a large enough effect; inconclusive = small, poorly fitted or top-dose-only effect; inactive = flat fitted curve, though single readings scatter. Non-standard residues stand in square brackets, D forms with d. Residues, ends and D or L forms follow the SMILES beside them. Dolaproine = CO[C@@H]([C@@H]1CCCN1)[C@@H](C)C(=O)O; Dil = CC[C@H](C)[C@H](NC)[C@@H](CC(=O)O)OC; NMeV = CN[C@H](C(=O)O)C(C)C

This experiment is described as follows: Identification of antibody-drug conjugate (ADC) payloads which are substrates of ATP-binding cassette drug efflux transporters: ABCG2-H460 cell line. As to conditions: H460 MX20 (ABCG2) viability, CellTiter-Glo, 48 h. The source says: Antibody-drug conjugates (ADCs) feature an antibody recognizing a specific protein joined to a potent toxic payload. Numerous antibody-drug conjugates have received FDA approval; however, clinical resistance arises. Resistance mechanisms include decreased expression or mutation of the antibody target, impaired payload release, or increased expression of ATP-binding cassette (ABC) efflux transporters associated with multidrug resistance. We therefore sought to characterize the interaction of ABC multidrug transporters with ADC payloads. We performed a high-throughput screen with 27 common ADC payloads using cells lines expressing ABC transporters P-glycoprotein (P-gp, encoded by ABCB1) or ABCG2 (encoded by ABCG2). Confirmatory assays were also performed using cells transfected to express P-gp, ABCG2, or MRP1 (encoded by ABCC1). Several commonly used ADC payloads were substrates of P-gp, including calicheamicin gamma1, monomethyl auristatin E, DM1, and DM4. All the pyrrolobenzodiazepines tested - SJG136, SGD-1882, SG2057, and SG3199 - were substrates of P-gp, ABCG2, and MRP1. […] These findings highlight the risk of transporter-mediated resistance with certain ADC payloads and underscore the importance of selecting payloads that evade ABC transporter recognition in future ADC development.
HEK-293 cells were transfected with empty vector (pcDNA) or vector containing the human ABCB1 (MDR-19), ABCG2 (R-5), or ABCC1 gene (MRP1) and were maintained in EMEM with 2 mg/mL G418 added to maintain transporter expression. The HeLa derivative KB-3-1 and the P-gp overexpressing KB-8-5-11 subline were maintained in DMEM; KB-8-5-11 additionally received 100 ng/mL colchicine. H460 parental cells were obtained from the Division of Cancer Treatment and Diagnosis Tumor Repository, National Cancer Institute at Frederick, MD and were cultured in RPMI. The ABCG2 expressing subline H460 MX20 was generated by selecting H460 cells in 20 nM mitoxantrone. Media in all cases was supplemented with 10% FBS and 1% penicillin-streptomycin. We explored 27 common ADC payloads, in two orthogonal, paired cell line sets-a drug selected and transfected set for each transporter--to identify substrates of the ABC transporters P-gp and ABCG2. Compounds were sourced from Levena Biopharma (San Diego, CA), Selleck Chem (Houston, TX), ChemieTek (Indianapolis, IN), or Microsource Discovery Systems (Gaylordsville, CT). Screening was performed as previously described. Briefly, cells were plated at a density of 500 cells/well in 1536 well plates with compounds added using a 1536-head pin tool (Kalypsys, San Diego CA). Cells were incubated with cytotoxic drugs and processed with CellTiter Glo reagent (Promega, Madison, WI) to determine viability after 48 hours. P-gp substrates were identified by comparing compound activity between paired sets of low-expressing (sensitive) and over-expressing (resistant) cell lines.
On the technique in general: ATP-based viability assays read luminescence as a measure of living cells.
For `CC[C@H](C)[C@@H]([C@@H](CC(=O)N1CCC[C@H]1[C@H](OC)[C@@H](C)C(=O)N[C@@H](Cc1ccccc1)C(=O)O)OC)N(C)C(=O)[C@@H](NC(=O)[C@@H](NC)C(C)C)C(C)C` (H-[NMeV]V[Dil][Dolaproine]F-OH), the Potency is 5330 nM (active).

Regarding `CCN(C(C)=O)[C@H]1CO[C@@H](O[C@H]2[C@H](O[C@H]3C#C/C=C\C#C[C@]4(O)CC(=O)C(NC(=O)OC)=C3/C4=C\CSSSC)O[C@H](C)[C@@H](NO[C@H]3C[C@H](O)[C@H](SC(=O)c4c(C)c(I)c(O[C@@H]5O[C@@H](C)[C@H](O)[C@@H](OC)[C@H]5O)c(OC)c4OC)[C@@H](C)O3)[C@@H]2O)C[C@@H]1OC`, the Potency was 7.5 nM (active).

Consider `COc1cccc2c1C(=O)c1c(O)c3c(c(O)c1C2=O)C[C@@](O)(C(=O)CO)C[C@@H]3O[C@H]1C[C@H]2[C@H](O[C@@H]3[C@@H](OC)OCCN32)[C@H](C)O1`, for which the Potency was 0.0598 nM (active).

Take `CCN[C@H]1CO[C@@H](O[C@H]2[C@H](O[C@H]3C#C/C=C\C#C[C@]4(O)CC(=O)C(NC(=O)OC)=C3/C4=C\CSSSC)O[C@H](C)[C@@H](NO[C@H]3C[C@H](O)[C@H](SC(=O)c4c(C)c(I)c(O[C@@H]5O[C@@H](C)[C@H](O)[C@@H](OC)[C@H]5O)c(OC)c4OC)[C@@H](C)O3)[C@@H]2O)C[C@@H]1OC`: the Potency was 1.1 nM (active).

On to `CC[C@]1(O)CC2CN(CCc3c([nH]c4ccccc34)[C@@](C(=O)OC)(c3cc4c(cc3OC)N(C)[C@H]3[C@@](O)(C(=O)OC)[C@H](OC(C)=O)[C@]5(CC)C=CCN6CC[C@]43[C@@H]65)C2)C1` (stereo partly specified), for which the Potency is 533 nM (active).

On to `COc1cc2cc(c1Cl)N(C)C(=O)C[C@H](O)[C@]1(C)O[C@H]1[C@H](C)C1C[C@@](O)(NC(=O)O1)[C@H](OC)/C=C/C=C(\C)C2`, for which the Potency is 4750 nM (active).

Take `CN(C)CCOc1ccc2[nH]c(C(=O)N3C[C@@H](CCl)c4c3cc(O)c3ccccc43)cc2c1`: the Potency is 0.2 nM (active).

Turning to `CC(C)(C)OC(=O)Nc1ccc2[nH]c(C(=O)N3C[C@@H](CCl)c4c3cc(O)c3ccccc43)cc2c1`, the Potency was 2.1 nM (active).

Regarding `COc1cccc2c1C(=O)c1c(O)c3c(c(O)c1C2=O)C[C@@](O)(C(=O)CO)C[C@@H]3O[C@H]1C[C@H](N)[C@H](O)[C@H](C)O1`, the Potency was 377 nM (active).

In the case of `CCc1c2c(nc3ccc(O)cc13)-c1cc3c(c(=O)n1C2)COC(=O)[C@]3(O)CC`, the Potency is 11.9 nM (active).

`COC(=O)c1cc2c3c(cc(O)c2[nH]1)N(C(=O)c1cc2cc(OC)c(OC)c(OC)c2[nH]1)CC3CCl` (stereo unspecified): the Potency is 0.4 nM (active).
